HTR5A inv ag – HTR5A inverse agonism, opioid heterodimer counter-screen; 0.083% of 340,000 active; P47898; AID 504634; HTR5A cell line, luminescence; inhibition, % at 9.3 µM; in the data active = inhibition mostly above about 23%, no sharp cut-off; inactive = mostly below about 18%
MOR-DOR ag – OPRM1-OPRD1 heterodimerization agonism | P35372+P41143 | cells, luminescence | activation, % at 9.3 µM | 0.3% of 340,000 active | AID 504326
Target sequence (P35372 whole entry, looked up): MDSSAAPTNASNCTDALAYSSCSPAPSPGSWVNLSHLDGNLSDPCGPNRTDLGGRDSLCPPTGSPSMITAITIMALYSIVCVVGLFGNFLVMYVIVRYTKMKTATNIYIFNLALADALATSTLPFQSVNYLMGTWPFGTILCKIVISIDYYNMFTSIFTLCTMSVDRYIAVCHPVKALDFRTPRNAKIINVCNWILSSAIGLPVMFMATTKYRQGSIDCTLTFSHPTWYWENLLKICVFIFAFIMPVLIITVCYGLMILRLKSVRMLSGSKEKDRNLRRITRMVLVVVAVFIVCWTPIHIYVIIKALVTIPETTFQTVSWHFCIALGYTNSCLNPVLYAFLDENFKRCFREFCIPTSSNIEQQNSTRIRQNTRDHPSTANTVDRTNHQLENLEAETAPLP
Target sequence (P41143 whole entry, looked up): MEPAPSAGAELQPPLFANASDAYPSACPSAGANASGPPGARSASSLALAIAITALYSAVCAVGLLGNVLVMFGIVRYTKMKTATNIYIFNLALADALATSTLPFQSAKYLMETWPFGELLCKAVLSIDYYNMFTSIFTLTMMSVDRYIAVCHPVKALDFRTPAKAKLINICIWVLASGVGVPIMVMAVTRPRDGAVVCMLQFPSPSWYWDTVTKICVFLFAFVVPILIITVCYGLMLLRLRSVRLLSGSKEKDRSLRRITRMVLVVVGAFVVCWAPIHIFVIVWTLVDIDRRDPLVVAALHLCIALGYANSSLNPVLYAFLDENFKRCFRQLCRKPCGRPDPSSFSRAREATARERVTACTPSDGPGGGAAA
OPRM1-OPRD1 inv – inverse agonist of human OPRM1-OPRD1 heterodimerization. inhibition, % at 9.3 µM. 0.21% of 340,000 active. cell-based MOR-DOR heterodimer luminescence, inverse agonism; in the data active = inhibition above about 22%, passing the limit was not always enough
HTR5A ag ctr – counter-screen for OPRM1-OPRD1 agonists: human HTR5A agonism. P47898. HTR5A agonist assay, luminescence, cell-based. activation, % at 9.3 µM. 0.61% of 340,000 active; in the data active = activation mostly above about 9.5%, no sharp cut-off; inactive = mostly below about 7.6%
MOR-DOR ag conf – confirmation of human OPRM1-OPRD1 heterodimerization agonists | 45% of 830 active | AID 504904 | cells, MOR-DOR heterodimerization, luminescence complementation | shares compounds with MOR-DOR ag | activation, % at 9.3 µM
HTR5A ag counter – counter-screen for OPRM1-OPRD1 agonists: human HTR5A agonism. activation, % at 9.3 µM. HTR5A agonist counterscreen, cell luminescence. AID 504905. 8% of 830 active. shares compounds with MOR-DOR ag; in the data active = activation above about 17%
MOR-DOR inv conf – confirmation of human OPRM1-OPRD1 heterodimerization inverse agonists; shares compounds with OPRM1-OPRD1 inv; inhibition, % at 9.3 µM; AID 504900; 20% of 580 active; cells expressing OPRM1/OPRD1 heterodimer, luminescence; in the data active = inhibition above about 32%
HTR5A inv count – inverse agonist of human HTR5A in OPRM1-OPRD1 counter-screen; HTR5A-expressing cells, luminescence, inverse agonism; inhibition, % at 9.3 µM; 580 tested, under 10 active; shares compounds with OPRM1-OPRD1 inv; call rule not given here
Large screens that a line does not name were inactive (follow-up assays come after a bar, where shown). Sampled rows, rich in hits. Any-hit rate of the full collection: about 1.1%. Rule as the data show it, unless noted: active = activation above about 18%; inactive = the rest.

CC1CC2(O)c3no[n+]([O-])c3CCC2N1O (stereo not given)	none
CC1(C)CC(n2[nH]c(=O)c3c2NC(=O)CSC3c2ccccc2)CCO1 (stereo not given)	OPRM1-OPRD1 inv 31 | MOR-DOR inv conf inactive | HTR5A inv count inactive
CCOC(=O)C1(c2ccccc2)CCN(CCC(=O)Nc2ccc(F)cc2)CC1	MOR-DOR ag 131 | MOR-DOR ag conf 153 | HTR5A ag counter inactive
O=C(CN1CCCCC1)c1ccc(OC(F)F)cc1	none
CC(C)CCOP(N)(=O)Oc1ccccc1Cl (stereo not given)	none
CC1=CC(=O)C2=C(C)C[C@H](O)[C@@H]3[C@H](OC(=O)[C@H]3C)[C@@H]12	none
COc1ccc(CCn2c(O)c(C=NCCN3CCCCC3)c(=O)[nH]c2=O)cc1OC	MOR-DOR ag 79 | MOR-DOR ag conf inactive | HTR5A ag counter inactive
Cc1ccc(C(=O)c2cc(Br)ccc2N)cc1	none
CC12CCC3C(CCC4(O)CC(O)CCC34C=O)C1(O)CCC2C1=CC(=O)OC1 (stereo not given)	MOR-DOR ag 79, HTR5A ag ctr 29 | MOR-DOR ag conf 41 | HTR5A ag counter 24
CCCCN=C[C@]12CCC(O)CC1(O)CCC1[C@@H]2CC[C@]2(C)[C@H](C3C=CC(=O)O3)CCC12O (stereo not given in full)	MOR-DOR ag 71, HTR5A ag ctr 31 | MOR-DOR ag conf 36 | HTR5A ag counter 27
CC(C)(C)NC(=O)NC(=O)CN1CC=C(c2ccccc2)CC1	none
COc1cc2c3cc1Oc1cc(ccc1O)C[C@@H]1c4c(cc(OC)c(O)c4Oc4ccc(cc4)C[C@H]3N(C)CC2)CCN1C	MOR-DOR ag 34 | MOR-DOR ag conf 65 | HTR5A ag counter inactive
C[C@]12CC[C@H]3[C@@H](CC[C@]4(O)C[C@@H](O)CC[C@]34C=O)[C@@]1(O)CC[C@@H]2C1=CC(=O)OC1	MOR-DOR ag 70 | MOR-DOR ag conf inactive | HTR5A ag counter inactive
CCOC(=O)C1(c2ccccc2)CCN(CC(=O)Nc2cccc3ccccc23)CC1	MOR-DOR ag 24 | MOR-DOR ag conf inactive | HTR5A ag counter inactive
CC1CN(O)C2CCc3c(no[n+]3[O-])C12O (stereo not given)	OPRM1-OPRD1 inv 31 | MOR-DOR inv conf inactive | HTR5A inv count inactive
CCC1CCCCN1CC(=O)c1ccc(OC(F)F)cc1 (stereo not given)	OPRM1-OPRD1 inv 42 | MOR-DOR inv conf inactive | HTR5A inv count inactive
Cc1ccc(C2SCC(=O)Nc3c2c(=O)[nH]n3C2CCOC(C)(C)C2)cc1 (stereo not given)	none
CCOC(=O)C1(c2ccccc2)CCN(CC(=O)c2ccc(NC(C)=O)cc2)CC1	none
O=C1CCN(C(=O)C(Cl)Cl)N1	none
Cc1cc(C(=O)N=Nc2c(O)n(C)c3ccccc23)c(C)o1	none
CC12CCC3C(CCC4(O)CC(O)CCC34C=NO)C1(O)CCC2C1=COC(=O)C1 (stereo not given)	MOR-DOR ag 77, HTR5A ag ctr 31 | MOR-DOR ag conf inactive | HTR5A ag counter inactive
O=C(Cn1ncc2c3ccccc3n(Cc3ccccc3F)c2c1=O)N1CCC2(CC1)OCCO2	none
CCCCn1c(NS(=O)(=O)c2ccccc2)c(C(=O)OCC)c2nc3ccccc3nc21	OPRM1-OPRD1 inv 32 | MOR-DOR inv conf inactive | HTR5A inv count inactive
O=C1NC(=O)C(CCc2ccncc2)(CCc2ccncc2)C(=O)N1CCc1ccc(F)cc1	none
COc1cc2c3cc1Oc1c(OC)c(OC)cc4c1[C@H](Cc1ccc(cc1)Oc1cc(ccc1O)C[C@H]3N(C)CC2)N(C)CC4	none
C[C@H]1CCC/C=C/[C@@H]2C[C@H](O)C[C@H]2[C@@H](O)/C=C/C(=O)O1	OPRM1-OPRD1 inv 42 | MOR-DOR inv conf inactive | HTR5A inv count inactive
CCOC(=O)C1(c2ccccc2)CCN(CCC(=O)Nc2ccccc2OC)CC1	MOR-DOR ag 92 | MOR-DOR ag conf inactive | HTR5A ag counter inactive
O=C(CN1CCCCC1)c1cccc(Br)c1	OPRM1-OPRD1 inv 68 | MOR-DOR inv conf inactive | HTR5A inv count inactive
